Assay results taken from PubChem BioAssay (NCI).
Compounds without any hit were thinned out: in the full panel of roughly 83,000, 20% have a hit.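 Method: cells in 96-well plates; compound added at one concentration; 48 h incubation; percent growth measured; values under 10 scored active.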 Active and inactive are the calls of the source.

What was measured:
Test in all cases: NCI-60 one-dose screen, 48 h (100 = growth as untreated, 0 = no growth, -100 = all killed)
Conditions in all cases: 10 µM unless noted
NCI-H23 lung = tested on: NCI-H23 lung
NCI-H226 lung = tested on: NCI-H226 lung
NCI-H322M lung = tested on: NCI-H322M lung
HOP-62 NSCLC = tested on: HOP-62 NSCLC
NCI-H460 lung = tested on: NCI-H460 lung
HOP-92 NSCLC = tested on: HOP-92 NSCLC
NCI-H522 lung = tested on: NCI-H522 lung
A549/ATCC NSCLC = tested on: A549/ATCC NSCLC
786-0 renal = tested on: 786-0 renal
COLO 205 colon = tested on: COLO 205 colon
DU-145 prostate = tested on: DU-145 prostate
K-562 leukemia = tested on: K-562 leukemia
MALME-3M melanoma = tested on: MALME-3M melanoma
MDA-MB-231 breast = tested on: MDA-MB-231 breast
RXF 393 renal = tested on: RXF 393 renal
SF-268 CNS = tested on: SF-268 CNS
SF-295 CNS = tested on: SF-295 CNS
SF-539 CNS = tested on: SF-539 CNS
UACC-257 melanoma = tested on: UACC-257 melanoma
M14 melanoma = tested on: M14 melanoma

Measured: growth

CC(C)NS(=O)(=O)/N=C1\NC(=O)NC1=C(Cl)Cl
inactive: NCI-H23 lung 101% | NCI-H226 lung 95.3% | NCI-H322M lung 103% | HOP-62 NSCLC 101% | NCI-H460 lung 99.2% | HOP-92 NSCLC 122% | NCI-H522 lung 54.2% | A549/ATCC NSCLC 94% | 786-0 renal 110% | COLO 205 colon 113% | DU-145 prostate 104% | K-562 leukemia 91.3% | MALME-3M melanoma 99.9% | MDA-MB-231 breast 116% | RXF 393 renal 112% | SF-268 CNS 91.3% | SF-295 CNS 103% | SF-539 CNS 96% | UACC-257 melanoma 76.8% | M14 melanoma 97.2%

Cc1nc(N/N=C/c2cn(-c3ccccc3)nc2-c2cc3ccccc3oc2=O)sc1N=Nc1ccccc1
inactive: NCI-H23 lung 93.7% | NCI-H226 lung 95.4% | NCI-H322M lung 104% | HOP-62 NSCLC 66% | NCI-H460 lung 99.7% | HOP-92 NSCLC 97.1% | NCI-H522 lung 66.2% | A549/ATCC NSCLC 96.6% | 786-0 renal 97.3% | COLO 205 colon 105% | DU-145 prostate 105% | K-562 leukemia 34% | MALME-3M melanoma 89.6% | MDA-MB-231 breast 87.7% | RXF 393 renal 94.6% | SF-268 CNS 94.9% | SF-295 CNS 81.6% | SF-539 CNS 87.7% | UACC-257 melanoma 94.5% | M14 melanoma 70.7%

O=C(/C=C/c1cccc(Oc2ccccc2)c1)c1ccc(Nc2nc(Nc3ccc(F)cc3)nc(Nc3ccc(Cl)cc3)n2)cc1
active: HOP-92 NSCLC -6.77%
inactive: NCI-H23 lung 77.1% | NCI-H226 lung 113% | NCI-H322M lung 93.8% | HOP-62 NSCLC 104% | NCI-H460 lung 108% | NCI-H522 lung 109% | A549/ATCC NSCLC 90.2% | 786-0 renal 96.1% | COLO 205 colon 103% | DU-145 prostate 117% | K-562 leukemia 11.5% | MALME-3M melanoma 90.4% | MDA-MB-231 breast 108% | RXF 393 renal 96.6% | SF-268 CNS 99.9% | SF-295 CNS 104% | SF-539 CNS 116% | UACC-257 melanoma 109% | M14 melanoma 106%

CN1C(=O)/C(=C/c2ccc(C(=O)Nc3ncc(Cc4cc(Cl)ccc4Cl)s3)cc2)SC1=S
inactive: NCI-H23 lung 67.6% | NCI-H226 lung 68.5% | NCI-H322M lung 76.7% | HOP-62 NSCLC 72.4% | NCI-H460 lung 73.7% | HOP-92 NSCLC 50.2% | NCI-H522 lung 62.5% | A549/ATCC NSCLC 73.3% | 786-0 renal 87.9% | COLO 205 colon 89.2% | DU-145 prostate 73.7% | K-562 leukemia 54.7% | MALME-3M melanoma 69.4% | MDA-MB-231 breast 75.7% | RXF 393 renal 60.1% | SF-268 CNS 71% | SF-295 CNS 65.8% | SF-539 CNS 79.8% | UACC-257 melanoma 91.8% | M14 melanoma 46.5%

CC1SC(c2ccccc2O)N(NC(=O)CCC(=O)c2nc3ncccc3[nH]2)C1=O (stereo not given)
inactive: NCI-H23 lung 86.5% | NCI-H226 lung 80.7% | NCI-H322M lung 93.4% | HOP-62 NSCLC 87.8% | NCI-H460 lung 103% | HOP-92 NSCLC 79.2% | NCI-H522 lung 95.5% | A549/ATCC NSCLC 96.2% | 786-0 renal 90.3% | COLO 205 colon 110% | DU-145 prostate 102% | K-562 leukemia 109% | MALME-3M melanoma 94% | MDA-MB-231 breast 103% | RXF 393 renal 96.4% | SF-268 CNS 95.7% | SF-295 CNS 96.2% | SF-539 CNS 93.1% | UACC-257 melanoma 99.4% | M14 melanoma 97.6%

O=C1C=C(SCCO)C(=O)c2ccccc21
inactive: NCI-H226 lung 95.6% | NCI-H322M lung 69.6% | HOP-92 NSCLC 94.3% | NCI-H522 lung 21.6% | A549/ATCC NSCLC 68.1% | 786-0 renal 70.3% | COLO 205 colon 76.3% | MDA-MB-231 breast 40.2% | RXF 393 renal 42.4% | SF-268 CNS 27.2% | UACC-257 melanoma 66.7%
active: NCI-H23 lung -39% | HOP-62 NSCLC -46.9% | NCI-H460 lung 9.52% | DU-145 prostate -96.7% | K-562 leukemia -38.4% | MALME-3M melanoma -68.1% | SF-295 CNS -77.4% | SF-539 CNS -77.1% | M14 melanoma -86.5%

Fc1ccc2[nH]cc(-c3nc(-c4c[nH]c5c(Cl)nccc45)cs3)c2c1
inactive: NCI-H23 lung 60.4% | NCI-H226 lung 40% | NCI-H322M lung 76.7% | HOP-62 NSCLC 57.1% | HOP-92 NSCLC 36.4% | NCI-H522 lung 16.7% | A549/ATCC NSCLC 22.5% | COLO 205 colon 25.2% | DU-145 prostate 32% | K-562 leukemia 11.8% | MALME-3M melanoma 74.3% | MDA-MB-231 breast 13.7% | RXF 393 renal 16.3% | SF-268 CNS 67.2% | SF-295 CNS 18.1% | SF-539 CNS 41.1%
active: NCI-H460 lung 4.9% | 786-0 renal -19.4% | UACC-257 melanoma -38.3% | M14 melanoma -5.3%
